The nature of this assay: resazurin metabolic signal in HepG2 cells – cell-based, resazurin fluorescence, 24 h, PK04 Diversity Set, profiling panel (AID 1172). Note: test concentration not given here. The note with it: HepG2 viability, higher = more signal.
For the molecule `CCOC(=O)C[C@H]1[C@H](OC(=O)Cc2ccc3c(c2)OCO3)[C@@H](NC(=O)CC(C)C)c2cc(OCCCO)ccc2N1C(=O)Cc1ccc(OC)cc1`, the z-score is -0.334. The same measure for `CCOC(=O)C1=C[C@@H](c2ccccc2)N(S(=O)(=O)c2ccc(C)cc2)[C@H]1c1ccccc1Cl`: -0.695; for `C[N+](C)(C)CCCC[C@@H]1NC(=O)[C@H]2C[C@@H](C(=O)NCCCCCCN)[C@@H](c3ccc(O)cc3)N2C1=O`: -0.132; for `C=C(COC)C(=O)CC[C@@H](OC(=O)c1cccnc1)c1ccc(OCCO)cc1`: 0.379. `COC(=O)[C@@]1(Cc2ccc(OC)cc2)[C@H]2c3cc(C(=O)N4CCCC4)n(Cc4c(-c5ccccc5)noc4C)c3C[C@H]2CN1C(=O)c1ccccc1` displayed a z-score of -0.338.

On to `COCCCNC(=O)[C@]1(CCS(=O)(=O)c2ccccc2)N=C(c2ccc(OCCCO)cc2)O[C@@H]1c1ccccc1CN=[N+]=[N-]`, for which the z-score is -0.776. The same measure for `COC(=O)[C@@]1(Cc2ccc(F)cc2)[C@H]2c3cc(C(=O)N(C)C)n(CCc4ccc(O)c(OC)c4)c3C[C@H]2CN1C(=O)c1ccccc1`: -0.275. The same measure for `COC(=O)[C@@]1(Cc2ccccc2)[C@H]2c3cc(C(=O)N(C)C)n(CCN4CNCC4=O)c3C[C@H]2CN1C(=O)c1ccccc1`: 0.0001; for `O=C1O[C@H](c2ccccc2)[C@H](c2ccccc2)N2[C@H]1[C@@H](C(=O)Nc1nc3ccccc3s1)[C@]1(C(=O)Nc3ccc(C#CCCO)cc31)[C@H]2c1ccc(O)cc1`: 0.506; for `COC(=O)c1cn(C[C@@H](Cc2ccccc2)NC(=O)N[C@H](CO)CCc2oc(C(C)=O)c(C(=O)OC)c2C(=O)OC)nn1`: 0.0852.

For the molecule `COCCOC(=O)N1C(=O)[C@@]2(c3cc(C#CC4=CCCCC4)ccc31)[C@H](C(=O)N1CCCCCCC1)[C@H]1C(=O)O[C@H](c3ccccc3)[C@H](c3ccccc3)N1[C@@H]2c1ccc(O)cc1`, the z-score turned out to be 0.0166. Molecule `CCOC(=O)C[C@H]1[C@H](OC(=O)c2ccccc2-c2ccccc2)[C@@H](NC(=O)C2CCCCC2)c2cc(OCCCO)ccc2N1C(=O)Cc1ccc(OC)cc1` returned a z-score of -0.18. Take `COc1ccc(-c2cc3c(c(CCc4ccccc4)n2)[Si](C(C)C)(C(C)C)OC3)cn1`: the z-score came to 1.09. Turning to `COC(=O)[C@@]1(Cc2ccccc2)[C@H]2c3cc(C(=O)N(C)C)n(CCc4ccc(O)c(OC)c4)c3C[C@H]2CN1C(=O)c1ccccc1`, the z-score came to 0.0393.

The molecule `COC(=O)Cn1c(C(=O)N(C)C)cc2c1C[C@H]1CN(C(=O)c3ccccc3)[C@@](Cc3ccc(F)cc3)(C(=O)OC)[C@@H]21` registered a z-score of -0.836.

Molecule `C=CCNC(=O)[C@H]1[C@@H]2C(=O)O[C@@H](c3ccccc3)[C@@H](c3ccccc3)N2[C@@H](c2ccc(O)cc2)[C@]12C(=O)N(C(=O)OCCOC)c1ccccc12` came in with a z-score of -0.757.

Molecule `CC(C)N1C(=O)c2ccccc2[C@@H](C(=O)NC2CC2)[C@@H]1c1ccc(CO)cc1` displayed a z-score of -0.146. For `O=C1N(Cc2ccccc2)Cc2ccccc2[C@@H]2OC(c3ccc(OCCCO)cc3)=N[C@]12CCS(=O)(=O)c1ccccc1`, the z-score was -0.121. The same measure for `CC(C)C(=C=CC[C@H](O)c1ccc(OCCO)cc1)C[C@H](O)c1ccccn1`: 0.748. The molecule `COC(=O)c1nc2oc1CC[C@@H](CO)NC(=O)N(C)Cc1cnnn1C[C@H](Cc1ccccc1)NC2=O` showed a z-score of 0.841. The same measure for `CCOC(=O)C[C@H]1[C@H](OC(=O)Cc2ccc3c(c2)OCO3)[C@@H](NC(=O)Cc2ccc(OC)cc2)c2cc(OCCCO)ccc2N1C(=O)c1ccc2ccccc2n1`: -0.337; for `CCCCCCCCCCC(O)C1C=CC2C(=O)N(C)C(=O)C2N1NC(=O)OC(C)(C)C` (stereo unspecified): -5.01; for `O=C1NC(=O)C2C1C=CC(C(O)c1c(F)cccc1Cl)N2Nc1ccc(Cl)cc1Cl` (stereo unspecified): -3.13.

For the molecule `O=C1O[C@H](c2ccccc2)[C@H](c2ccccc2)N2[C@H]1[C@@H](C(=O)Nc1nc3ccccc3s1)[C@]1(C(=O)Nc3ccc(C#CC4(O)CCCCCC4)cc31)[C@H]2c1ccccc1OCCO`, the z-score stood at 0.162. The same measure for `CC(C)[Si](C#C[Si](C(C)C)(C(C)C)C(C)C)(O[C@H](C)c1cn([C@H](CO)Cc2ccccc2)nn1)C(C)C`: 0.967. The same measure for `COCCCNC(=O)[C@@]1(Sc2ccc(C)cc2)CC(=O)N(C2CCCCC2)[C@@H]1c1ccc(CO)cc1`: -0.0171. The molecule `O=C1C2C=CC(C(O)c3ccccc3)N(Nc3ccccc3F)C2C(=O)N1c1ccccc1` (stereo unspecified) returned a z-score of 0.688. The same measure for `CCC[C@@H]1C[C@@]1(CCC)[C@@H](NC(=O)OCc1ccccc1)c1ccc(-c2ccccc2)cc1`: 2.43; for `N#Cc1ccc(C(O)C2C=CC3C(=O)N(c4ccccc4)C(=O)C3N2Nc2ccccc2)cc1` (stereo unspecified): -0.888; for `C=CCC(OC(C)=O)[C@@H]1[C@@H](N(Cc2ccc(-c3ccccc3)cc2)C(=O)Cc2ccc(F)cc2)c2cc(OCCCO)ccc2N1C(=O)Cc1ccc(OC)cc1` (stereo partly specified): -0.939.

`COc1ccc([Si](C)(C)[C@@H]2[C@@H](CC(=O)N(CCO)Cc3ccccc3)O[C@]3(C(=O)N(c4ccccc4)c4ccccc43)[C@H]2C)cc1` registered a z-score of -2.66. The same measure for `COC(=O)[C@@]1(Cc2ccccc2)[C@@H]2C(=CC(=O)[C@H]2CC(=O)C(=O)N(C)C)CN1C(=O)c1ccccc1`: -1.24. The same measure for `CN(C)C(=O)[C@@]1(Cc2ccccc2CN=[N+]=[N-])N=C(c2ccc(OCCCO)cc2)O[C@H]1c1ccccc1CN=[N+]=[N-]`: -1.43. The same measure for `CCOc1cc(C(O)C2C=CC3C(=O)N(c4ccccc4)C(=O)C3N2Nc2ccc(C#N)cc2)ccc1O` (stereo unspecified): -1.79; for `COc1ccc([Si](C)(C)[C@@H]2[C@@H](CC(=O)N3Cc4ccccc4C[C@H]3CO)O[C@]3(C(=O)N(Cc4cccc(N5C(=O)c6cccc7cccc5c67)c4)c4ccccc43)[C@H]2C)cc1`: -0.468.

For `COc1ccc(-c2nc(-c3ccccc3)c3c(c2C)CO[Si]3(C(C)C)C(C)C)cn1`, the z-score came to 0.539.

Values taken from PubChem BioAssay.
